Experimental data published in the supplement of paper PMC10338343.
± gives the standard deviation. The full ranking holds about 8,200 sequences; the median of “pre-steady-state target cleavage rate” is about 0.024, and the highest 2% start at about 1.3. Many of the other results were omitted from the sample, so the highest values are more common in it than they were.

System: MIWI (PIWIL1) piRISC loaded with L1MC piRNA (30 nt)
Experiment: pre-steady-state target cleavage rate (min^-1); MIWI and MILI are mouse PIWI proteins and EfPiwi is from a freshwater sponge; tags in brackets are library labels; higher = faster piRNA-guided slicing of the target
Conditions: guide: L1MC piRNA 5'p-UAACUAAAUACUAUGCAAGCUGUAGGUCCU
Outline: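 Cleave-'n-Seq reactions paired 0.1 nM transcribed, DNA-blocked target RNA library with 1 nM active affinity-purified piRISC holding one synthetic guide, plus or minus 500 nM GTSF1 partner protein, in HEPES–potassium acetate buffer at 33 °C for 0–8 or 0–960 min. After sequencing of uncleaved targets and normalisation to depth and weakly complementary targets, the pre-steady-state cleavage rate was taken from a burst-and-steady-state fit. Three trials were pooled, and k3 was capped at 0.0001 min^-1.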

[1] = auxiliary factor: 500 nM mouse GTSF1
[2] = auxiliary factor: none (no GTSF1)

Sequence	pre-steady-state target cleavage rate [1]	pre-steady-state target cleavage rate [2]
UCGAUCCUACAGCUUGCAUAGUAUUUAGUUA	1.49 ± 0.042	0.0686 ± 0.013
UCCUCCUACAGCUUACAUAGUAUUUAGUUA	1.14 ± 0.031	0.0275 ± 0.0041
UCCCCCUACAGCUUGCAUAGUAUUUAGUUA	1.28 ± 0.039	0.0819 ± 0.014
AGGACCUACAGCUAGCAUAGUAAUUAGUUA	0.745 ± 0.06	0.0091 ± 0.0021
UCCUCCUUCAGCUUGGAUAGUAUUUAGUUA	1.19 ± 0.041	0.0358 ± 0.0057
UCCACCUACAGCUUGCAUAGUAUUCUAGUUA	0.633 ± 0.067	0.0214 ± 0.0052
UCCUGGAUCAGCUUGCAUAGUAUUUAGUUUA	1.64 ± 0.071	0.0415 ± 0.011
UCGUCCUACACCUUGCAUAGUAUUUAGUUA	0.986 ± 0.045	0.0586 ± 0.0084
UCGACCCUACAGCUUGCAUAGUAUUUAGUUA	1.33 ± 0.061	0.0734 ± 0.012
AGGACCUACAGCUUGCAUGGUAUUUAGUUA	1.35 ± 0.073	0.0615 ± 0.012
UCCUGGAACUGCAUGCAUAGUAUUUAGUUA	0.442 ± 0.035	0.00687 ± 0.0019
UGGACCUACAGCUUGGCAUAGUAUUUAGUUA	1.01 ± 0.26	0.0197 ± 0.0048
UGGACCUACACCUUGCAUAGUAUUUAGUUA	1.23 ± 0.045	0.0585 ± 0.0088
UCGACCUACAGCAUGCAUUGUAUUUAGUUA	0.944 ± 0.04	0.0101 ± 0.0026
UCCACCUACAGCGUGCAUAGUAUUUAGUUA	1.06 ± 0.04	0.0325 ± 0.0056
UCCUCGUACAGCUUGCAUAGUAAUUAGUUA	0.952 ± 0.032	0.029 ± 0.007
AGGACGUAGAGCUUGCAUAGUAUUUAGUUA	1.17 ± 0.072	0.047 ± 0.0083
AGGACCCACAGCUUGCAUAGUAUUUAGUUA	1.47 ± 0.093	0.0682 ± 0.0093
AGGACCUACAUCUUGCAUAGUAUUUAGUUA	1.39 ± 0.036	0.0767 ± 0.012
UGGAGCUACAGCUUGCUUAGUAUUUAGUUA	1.33 ± 0.062	0.0391 ± 0.0074
UGGAUCCUACAGCUUGCAUAGUAUUUAGUUA	1.37 ± 0.071	0.0869 ± 0.014

Sequence	pre-steady-state target cleavage rate [1]	pre-steady-state target cleavage rate [2]
AGGAUCUACAGCUUGCAUAGUAUUUAGUUA	1.7 ± 0.059	0.105 ± 0.017
AGGACCUACAGCUUGCAUAGUAUAUUAGUUA	1.18 ± 0.097	0.0609 ± 0.015
UCCUGCUACAGCUUGCAUUGUUUUUAGUUA	0.0845 ± 0.0095	0.00988 ± 0.0021
UCCACCAACAGCUAGCAUAGUAUUUAGUUA	0.97 ± 0.033	0.0197 ± 0.0045
AGGACCUACAGCAUGCAUAGUAUUUACAAA	0.526 ± 0.066	0.00349 ± 0.0032
UCCUGGAUGUCGAACGUAUGAUUUUAGUUA	< 0.0001	
UCCACCUACAGCUUGCAUAGUAUUUGGUUA	0.555 ± 0.038	0.0358 ± 0.0079
UCGACCUUGUGCUUGCAUAGUAUUUAGUUA	0.871 ± 0.038	0.0513 ± 0.0098
UCCUCCUACAGCUUGCUUAGUAUAUAGUUA	0.617 ± 0.034	0.0104 ± 0.0032
AGGACCUACAUGCUUGCAUAGUAUUUAGUUA	0.767 ± 0.056	0.0684 ± 0.013
UCCACCUACAGCAUGCAUAGUAUUUAGUUA	0.977 ± 0.054	0.0309 ± 0.0079
UCCUGGAAGAGCUUGCAUAGUAUUUUGUUA	0.704 ± 0.076	0.0231 ± 0.0062
UCCUGUUACAGCUUGCAUAGUAUUUAGUUA	1.28 ± 0.058	0.0747 ± 0.013
UCGACCAACAGCUUGCAUAGUAUUUAGUAA	1.2 ± 0.065	0.0413 ± 0.0084
UCCUCGUACAGCUUGCAUAGUAUUUAGAAA	0.363 ± 0.029	0.00538 ± 0.0021
UCGACCUACUGCUUGCAUAGUAUUUAGUUA	1.41 ± 0.035	0.0694 ± 0.011
AGGAGCUACAGCUAGCAUAGUAUUUAGUUA	1.28 ± 0.076	0.0359 ± 0.0079
UCCUGGAUGUCGAUGCAUAGUAUUUAGUGA	0.0103 ± 0.0037	
UCCUCCUACAGCUUGCAUAGAAAUUAGUUA	0.169 ± 0.019	0.00268 ± 0.0024
UCCUCCUACAGCUUGCAUAGUUUUUACAAA	0.185 ± 0.029	
UCCUGCUACAGCUUGCAUAGUAUAUACUUA	0.111 ± 0.017	0.00755 ± 0.0036

Sequence	pre-steady-state target cleavage rate [1]	pre-steady-state target cleavage rate [2]
AGGACCUACAGCUUGCAUACAUUUUAGUUA	0.0106 ± 0.0061	
AGGAGCUACAGCUUGGAUAGUAUUUAGUUA	1.17 ± 0.081	0.0558 ± 0.0094
UGGACCUACAGCAAGCAUAGUAUUUAGUAA	0.898 ± 0.11	0.0053 ± 0.0019
UCCUCGAUCAGCUUGCAUAGUAUUUAGUUA	1.58 ± 0.056	0.0718 ± 0.013
AGUGACCUACAGCUUGCAUAGUAUUUAGUUA	1.38 ± 0.056	0.0885 ± 0.015
AGGACCAACAGCUUGCAUUGUAUUUAGUUA	0.923 ± 0.044	0.0356 ± 0.0086
UGCACCUAGAGCUUGCAUAGUAUUUAGUUA	1.2 ± 0.25	0.0155 ± 0.0045
AGGACCUACAGCUUGCUUAGAAUUUAGUUA	0.377 ± 0.04	0.00929 ± 0.0032
UCCUGGAUGUGCUUGCAUAGUAUUUACAUA	0.08 ± 0.017	0.0058 ± 0.0031
UCCUGGAACAGCUAGCAUAGAAUUUAGUUA	0.209 ± 0.02	0.0115 ± 0.0043
UCCACCAACAGCUUGCAUAGUAUUUAGUAA	0.644 ± 0.039	0.0342 ± 0.0071
UGGCCUACAGCUUGCAUAGUAUUUAGUUA	1.46 ± 0.076	0.0761 ± 0.014
UCCUGGUACAGCUUGCAUAGUAUUUAGCUA	0.00692 ± 0.0039	
UCCUCGUACAGCUUGCUUAGUAUUUAGUUA	1.51 ± 0.069	0.0419 ± 0.0089
UCCACCUACAGUUUGCAUAGUAUUUAGUUA	0.892 ± 0.072	0.0474 ± 0.0076
UCCUGCUUCAGCUAGCAUAGUAUUUAGUUA	1.32 ± 0.056	0.0109 ± 0.0042
UCGACCUACAGCUUGUCAUAGUAUUUAGUUA	0.742 ± 0.083	0.00458 ± 0.0029
UCCUGGUACUCGUUGCAUAGUAUUUAGUAA	0.0165 ± 0.0088	
UGGACCUACAGGAUGCAUAGUAUUUACAAA	0.216 ± 0.039	
